From ChEMBL document CHEMBL4513216, “Probing the Open Global Health Chemical Diversity Library for Multistage-Active Starting Points for Next-Generation Antimalarials” (ACS Infect Dis, 2020)
In all, about 65,000 compounds went through this assay and about 2,100 (3.2%) showed an effect of 50% or more. The median lay at about -52%. The sample holds strong results, similar compounds and a random draw of the others, so the mix is not that of the screen.

What follows are molecules tested on Plasmodium falciparum (assay: Screen against P. falciparum Asexual Blood Stage (ABS), at 5uM). Conditions: tested at 5 uM.
Assay type: functional, Dd2

Row | Compound | INHIBITION
1 | CCCN1CCc2nc(N3CCOCC3)nc(NC(C)C)c2C1 | -33.6%
2 | COc1ncccc1CNCc1c(C(C)C)nn(C)c1Cl | 51.7%
3 | COc1ccc(NC2CCCN(Cc3cnc(N(C)C)s3)C2)cc1OC (centres undefined) | -54.2%
4 | Cc1c(C)n(Cc2ccccn2)c2nc3c(c(N)c12)CCCCC3 | 23.7%
5 | COCc1cccc(CNC(=O)CN2CCCC2c2noc(C)n2)c1 (centres undefined) | -27.1%
6 | Cn1nccc1-c1ncc2c(c1C(=O)O)CCN(Cc1ccccc1)C2 | -41.8%
7 | CN1CC(c2ccccc2)CC2(CCN(CC(=O)N(C)C)CC2)C1 (centres undefined) | 53.8%
8 | O=C(Nc1cccc(F)c1)C1CCCN1c1nccs1 (centres undefined) | -77.8%
9 | CSc1ccc(-c2nc(CN3C[C@@H](C)NC[C@@H]3C)c(C)o2)cc1 | -61.5%
10 | O=C(Cn1ccc(-c2ccccc2)n1)N1CCN(C(=O)C2CC2)CC1 | -54.1%
11 | c1ccc(CN2CC[C@@H]3O[C@@H](COCCN4CCCC4)CC[C@@H]32)nc1 | -36%
12 | N[C@@H]1CC[C@@H](Nc2nccc(CCC(F)(F)F)n2)C1 | -4.32%
13 | CN1CCCC1CNC(=O)CCCOc1ccc(I)cc1 (centres undefined) | 59.8%
14 | CCc1nnc(Nc2cccc(C3CCN(c4cnccn4)CC3)n2)s1 | 55.5%
15 | NC(=O)C1(Cc2ccccc2-c2cncnc2)CCCNC1 (centres undefined) | -114%
16 | CC(=O)N1CC[C@H]2[C@H](C[C@@H](Cn3cncn3)N2c2nccs2)C1 | -33.8%
17 | CC(C)n1nc(CN2CCCC2)c2c1CN(CC1CC1)CC2 | 55.7%
18 | COCc1noc(CNc2nc(C3CCCC3)nc3c2CCNCC3)n1 | 27.3%
19 | CC(NC1CCN(CCS(C)(=O)=O)CC1)c1cnn(C(C)C)c1 (centres undefined) | -83.1%
20 | CCOc1cc(C)nc(N2CCN(C(=O)C(C)NC(C)=O)CC2)n1 (centres undefined) | -92.3%
21 | Cc1nc(-c2cccnc2)ncc1C(=O)N1CCC(C(C)N(C)C)CC1 (centres undefined) | -79.6%
22 | COc1ccccc1CNC(=O)COc1c(C)n(C)ccc1=O | -82.3%

Row | Compound | INHIBITION
23 | Cc1cc2n(n1)CC(CNCc1ccc(-n3cccn3)nc1)CN2 (centres undefined) | 15.1%
24 | c1ccc(OCCCNCc2cccs2)nc1 | 19.1%
25 | Clc1ccc(CN2CCCCC2Cn2cncn2)c2ncccc12 (centres undefined) | 17.8%
26 | N#CC1(C(=O)N2C[C@H](Nc3ncccn3)[C@@H](C3CC3)C2)CCOCC1 | -92.4%
27 | CC(CCc1ccccc1)NC(=O)CNCCCN(C)C (centres undefined) | -20.5%
28 | CNS(=O)(=O)c1cccc(C(C)NCc2ccc(F)cc2F)c1 (centres undefined) | -3.64%
29 | c1ccc2c(c1)CN(c1ncnc3sc4c(c13)CCNC4)CCO2 | -26.7%
30 | Fc1cccc(F)c1Cn1c(C2CCCNC2)cc2cccnc21 (centres undefined) | 66.1%
31 | O=C1OCCN1CC(=O)N1C[C@@H]2CC[C@H]1CN(Cc1cscn1)C2 | -150%
32 | CC(NC(=O)NCCCN(C)S(C)(=O)=O)c1ccc(Cl)cc1 (centres undefined) | -42.6%
33 | CN(Cc1ccco1)C[C@H]1OC[C@@H]2CCN(Cc3cccnc3)C[C@@H]21 | -38.5%
34 | COCC(=O)NCc1cnc(C)nc1-c1cn(C)c2ccc(OC)cc12 | -88.7%
35 | Cc1ccccc1N1CC2(CCN(c3nncs3)C2)CC1=O (centres undefined) | -152%
36 | Cc1ccc(NC(=O)Nc2cnc(N3CCN(C)CC3)nc2)cc1 | 59.3%
37 | CCC(NCc1ccccn1)c1ccccc1OCC(=O)NC (centres undefined) | -27.1%
38 | Cc1ccsc1[C@@H]1CCN(C(=O)Cc2ccc(O)cc2)C[C@H]1O | 11.1%
39 | Cc1ccc(C(=O)NCc2ccnc(C3CCCOC3)n2)s1 (centres undefined) | 53.3%
40 | Cc1nn(C)cc1-c1cc(C(F)(F)F)nn1CCC#N | -167%
41 | COC(=O)[C@H]1C[C@@H](O)CCN1S(=O)(=O)c1cc(C)c(Cl)cc1C | -190%
42 | COc1ccc(C2CCCN2C(=O)NCCn2ccnc2)cc1OC (centres undefined) | -189%
43 | Cc1cnc(NC(=O)c2csc(NC3CCCC3)n2)s1 | -86.7%
44 | CC(C1CCN(Cc2ccccc2OC(F)F)CC1)N1CCOCC1 (centres undefined) | 9.39%

Row | Compound | INHIBITION
45 | CCCN1CCC2(CC1)COc1ccccc1S(=O)(=O)N(CC1CC1)C2 | -32.6%
46 | Cc1ccc2c(c1)OCCCC2NCc1nccn1Cc1ccccc1 (centres undefined) | -13.4%
47 | CCC(CC)C(=O)N1CCC2(CC1)c1ccccc1[C@@H](OC)[C@@H]2O | -1.77%
48 | CO[C@@H]1c2ccccc2C2(CCN(C(=O)CNC(=O)C(C)C)CC2)[C@H]1O | -62.3%
49 | COCCN1C[C@@H]2CC[C@H]1CN(C(=O)c1ccc(Cl)cc1)C2 | -61.5%
50 | CNC(=O)C1=NOC2(CCN(Cc3nccs3)C2)C1 (centres undefined) | -90.7%
51 | CC(C)n1nc2c(cc1=O)CN(c1ncnc3ccccc13)CC2 | -52.6%
52 | NC(=O)Cn1ccc(O)c(Cc2ccc(Cl)cc2Cl)c1=O | -144%
53 | CCOC[C@]12COC[C@H]1CN(Cc1cccc(OC)c1)C2 | 3.19%
54 | COc1cccc(CC(=O)N2CCCC2c2nc(C)c(C)c(O)n2)c1 (centres undefined) | -102%
55 | CC(C)NC(=O)C1CCC2(CCN(Cc3cnn(C)c3)CC2)CO1 (centres undefined) | -63.9%
56 | Cc1nccc(NCc2cncc3c2CCN(CC2CCOC2)C3)n1 (centres undefined) | -81.6%
57 | CC(C)OCCC(=O)NCC(O)c1c(F)cccc1F (centres undefined) | -37.7%
58 | O=C(CCN1CCCC1c1cccs1)N1CCc2sccc2C1 (centres undefined) | 50.8%
59 | N#Cc1cc(C#N)c(SCC(=O)Nc2ccc(F)cc2)nc1N | 67.3%
60 | Cc1cc(C)c2nc(C)c(C(=O)N3CCC(CCN(C)C)CC3)cc2c1 | -87.5%
61 | COc1ccc(OCC2CCCN(Cc3ccncc3)C2)cc1 (centres undefined) | 4.05%
62 | CS(=O)(=O)NCc1cc(=O)n2c(n1)CN(Cc1ccco1)CCC2 | -15.8%
63 | CCN(CC)Cc1cn2c(n1)CN(C1CCOC1)CC2 (centres undefined) | -107%
64 | Cc1ccc(OCC(=O)NS(=O)(=O)c2cccnc2)cc1C | -19.2%
65 | CC(NC1(CNS(C)(=O)=O)CCOCC1)c1ccccc1 (centres undefined) | 0.206%
66 | Cc1cc(C[C@@H]2CCC[C@H]2NCc2c[nH]nc2-c2ccccc2)on1 | 57.4%

Row | Compound | INHIBITION
67 | Cc1nn(-c2ccccc2)c(C)c1-c1ccnc(N2CCCNCC2)n1 | 66.9%
68 | Cc1ccccc1NC(=O)N1CCN(Cc2noc(C3CC3)n2)CC1 | -69.4%
69 | Fc1ccccc1-c1nccnc1C1CCCNC1 (centres undefined) | 10.7%
70 | CSc1ccc(CN2CCCC3(CNC(=O)c4ccccc4O3)C2)cc1 (centres undefined) | -85.7%
71 | CC1=NN(CC(=O)N2CC[C@@H]3[C@@H](CCC(=O)N3CC(C)C)C2)CC1 | -127%
72 | CN(CC(O)CO)c1nc(-c2cccnc2)nc2c1CCNC2 (centres undefined) | -79.7%
73 | O=C(NCc1cc(=O)n2c(n1)CN(CC1CC1)CCC2)c1ccsc1 | -69.7%
74 | CC(c1ccccc1)N1CCC(NC(=O)CCc2ccsc2)CC1 (centres undefined) | 54.8%
75 | CC(C)(C)n1ncc2c(=O)[nH]c(N3CCC4(CCCCC4)C3)nc21 | 52.6%
76 | COc1cccc(N2CCN(Cc3nccn3C(C)C)CC2=O)c1 | -72.4%
77 | CCCc1ccc(OCCNCc2ccco2)c(OC)c1 | 51.5%
78 | Cc1nc(NC(C)C)nc2c1CN(Cc1nccn1C)CC2 | -27.4%
79 | CCN1C(=O)CCCC12CCCN(C(=O)c1ccncc1F)C2 (centres undefined) | -46.7%
80 | CN(Cc1ccccc1CNC(=O)C1CNC(=O)N1)C1CCCCC1 (centres undefined) | -35%
81 | CCc1cc(N(C)Cc2noc(CC(C)C)n2)ncn1 | -78.3%
82 | CCOCC(=O)NCC1CCN(Cc2ccsc2)CC1 | -90.6%
83 | Cc1cc(CNc2cccc(Cl)c2C)no1 | 54.3%
84 | COc1ccccc1CCN1CCCC(CN(C)Cc2cc(C)n[nH]2)C1 (centres undefined) | 55.5%
85 | c1cn(-c2ccc(N3CCC(NC4CC4)CC3)cc2)cn1 | 18.4%
86 | CC(C)(C)OC(=O)N1CCCc2ccc(NCc3ccon3)cc21 | -31.3%
87 | COc1ccccc1CNC(Cc1cccs1)c1nc(C)cs1 (centres undefined) | -11.1%
88 | CC(=O)N[C@@H]1CN(C2CCN(c3cccc(C)c3C)CC2)C[C@H]1C(C)C | 57.7%

Row | Compound | INHIBITION
89 | CC1(C)CC(N(Cc2cccnc2)Cc2cccnc2)CC(C)(C)N1 | -5.22%
90 | COCCN1CCN(C(=O)NC2CC2)Cc2ccc(C)nc21 | -51.3%
91 | CN(Cc1cscn1)C(=O)C(c1ccccc1)N1CCSCC1 (centres undefined) | 13.8%
92 | CSc1ccc(CNC(c2ccccc2)c2nccn2C)cc1 (centres undefined) | -22.4%
93 | Cc1nc(CN2CCc3nc(N4CCCC4)nc(NC(C)C)c3C2)cs1 | 57.3%
94 | CC(O)CN1CCC(CN(C)C(=O)NC2CC2)CC1 (centres undefined) | -50.7%
95 | COc1c(CNC2CCN(c3ccccn3)CC2)c(C(C)C)nn1C | 1.28%
96 | c1cnnc(N2CCCC(NCc3nnc(-c4ccco4)o3)C2)c1 (centres undefined) | -31.5%
97 | CN(C)c1ccc(CNC2=NCCCN2)cc1 | -56.7%
98 | CCc1nc(CC(=O)N2CCn3c(CC)nnc3C2)cs1 | 52%
99 | CN(C)CC1(O)CCCN(c2noc(-c3ccccc3)n2)CC1 (centres undefined) | -3.62%
100 | Cc1ccc(CNCC2CCN(CCO)CC2)cc1 | 13%
101 | COCc1ccccc1CNCc1c(C(C)C)nn(C)c1N(C)C | 59.4%
102 | COCCN1CCN(Cc2c(C)noc2C)Cc2ccc(C)nc21 | -54%
103 | CC(C)Oc1ccc(CNC(=O)NCc2ccncc2)cc1F | -9.03%
104 | CC(O)(CN1CCC(O)CC1)c1cccc(C(F)(F)F)c1 (centres undefined) | 58%
105 | COc1ccccc1CCNC(=O)CN1CCCC1c1noc(C)n1 (centres undefined) | -3.9%
106 | Cn1c(CN2CCCCCC2)cc(=O)c(O)c1CN1CCCC1 | 60.2%
107 | CCn1cc(NC(=O)CCc2ccc3c(c2)OCCCO3)cn1 | -127%
108 | CC(C)c1nc(N2CCC(N3CCSCC3)CC2)c2cnn(C)c2n1 | -57%
109 | Cn1nc2c(cc1=O)CN(Cc1coc(-c3ccccc3)n1)CC2 | -138%
